Data published in the supplement of paper PMC12494721.
Where a name gives a salt, the structure may show the parent alone.

system: Ruminococcus gnavus DSM 108212; experiment: growth (OD595) fold change vs plate DMSO controls (fold change (ratio)); higher = more growth; details: incubation time: 27 h, anaerobic, 37 °C
In short: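 Anaerobic 27 h, 37 °C mGAM 96-well cultures were shaken, then read for absorbance at 595 nm. Values were blank-subtracted and corrected for compound background using 20 µM compound solutions in water. A calibration factor of 5 converted them to OD. Growth is the fold change versus the median of plate DMSO controls. Fold changes above 1.5 were set to NA, and values are the mean of 2 biological replicates.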

Row | Structure (SMILES) | growth
1 | CCOc1ccc2c(c1)C(C)=CC(C)(C)N2 [Ethoxyquin] (20 µM) | 1.22
2 | Cn1c(=O)c2c(ncn2C)n(C)c1=O [Caffeine] (20 µM) | 0.963
3 | C[C@]12CC[C@@H]3c4ccc(O)cc4CC[C@H]3[C@@H]1CC[C@@H]2O [Estradiol-17 beta] (20 µM) | 1.17
4 | CC(=O)OCC(=O)[C@@]12OC3(CCCC3)O[C@@H]1C[C@H]1[C@@H]3CCC4=CC(=O)C=C[C@]4(C)[C@@]3(F)[C@@H](O)C[C@@]12C [Amcinonide] (20 µM) | 1.19
5 | OCCN1CCN(CCCN2c3ccccc3C=Cc3ccccc32)CC1 [Opipramol dihydrochloride] (20 µM) | 0.902
6 | CC(C)[N+](C)(CCOC(=O)C1c2ccccc2Oc2ccccc21)C(C)C [Propantheline bromide] (20 µM) | 0.994
7 | C[C@H](O)[C@H](O)[C@H]1CNc2[nH]c(N)nc(=O)c2N1 [Sapropterin dihydrochloride] (20 µM) | 0.813
8 | CCN(CC)CCNC(=O)c1cc(S(C)(=O)=O)ccc1OC [Tiapride hydrochloride] (20 µM) | 0.09
9 | CNCCCN1c2ccccc2CCc2ccccc21 [Desipramine hydrochloride] (20 µM) | 1.12
10 | COc1ccccc1OCC(O)CN1CCN(CC(=O)Nc2c(C)cccc2C)CC1 (stereo not drawn) [Ranolazine] (20 µM) | 0.994
11 | CC(=O)c1ccc2c(c1)N(CCCN1CCC(CCO)CC1)c1ccccc1S2 [Piperacetazine] (20 µM) | 0
12 | Cn1cc(C(=O)Nc2ccc(F)cc2-c2ccc(Cl)c(Cl)c2)c(C(F)F)n1 (20 µM) | 1.21
13 | Nc1nc(=O)[nH]cc1F [Flucytosine] (20 µM) | 1.03
14 | O=c1oc2cc(O)ccc2s1 [Tioxolone] (20 µM) | 1.07
15 | CCN1C(=O)NC(c2ccccc2)C1=O (stereo not drawn) [Ethotoin] (20 µM) | 1.14
16 | C=C1/C(=C\C=C2/CCC[C@]3(C)[C@@H]([C@H](C)/C=C/[C@@H](O)C4CC4)CC[C@@H]23)C[C@@H](O)C[C@@H]1O [Calcipotriene] (20 µM) | 1.3
17 | COc1ccc([C@@H]2Sc3ccccc3N(CCN(C)C)C(=O)[C@@H]2OC(C)=O)cc1 [Diltiazem hydrochloride] (20 µM) | 1.01
18 | N#Cc1ccc(C(c2ccc(C#N)cc2)n2cncn2)cc1 [Letrozole] (20 µM) | 1.12
19 | Clc1ccc(CSC(Cn2ccnc2)c2ccc(Cl)cc2Cl)cc1 (stereo not drawn) [Sulconazole nitrate] (20 µM) | 0.423
20 | NC(=O)c1ncn([C@@H]2O[C@H](CO)[C@@H](O)[C@H]2O)n1 [Ribavirin] (20 µM) | 0.942
21 | CC(C)NCC(O)c1cc(O)cc(O)c1 (stereo not drawn) [Metaproterenol sulfate] (20 µM) | 1.17
22 | Cc1ccccc1C(=O)Nc1ccc(C(=O)N2CCCC(O)c3cc(Cl)ccc32)c(C)c1 (stereo not drawn) [Tolvaptan] (20 µM) | 1.06
23 | CC(C)(C)NC(=O)[C@H]1CC[C@H]2[C@@H]3CC[C@H]4NC(=O)C=C[C@]4(C)[C@H]3CC[C@]12C [Finasteride] (20 µM) | 1.24
24 | O=c1n(CCCN2CCN(c3cccc(Cl)c3)CC2)nc2ccccn12 [Trazodone hydrochloride] (20 µM) | 1.06
25 | NNc1nncc2ccccc12 [Hydralazine hydrochloride] (20 µM) | 0.792
26 | CN(C/C=C/c1ccccc1)Cc1cccc2ccccc12 [Naftifine hydrochloride] (20 µM) | 0.89
27 | N=c1nc(N2CCCCC2)cc(N)n1O [Minoxidil] (20 µM) | 0.722
28 | C=CC[C@@H]1/C=C(\C)C[C@H](C)C[C@H](OC)[C@H]2O[C@@](O)(C(=O)C(=O)N3CCCC[C@H]3C(=O)O[C@H](/C(C)=C/[C@@H]3CC[C@@H](O)[C@H](OC)C3)[C@H](C)[C@@H](O)CC1=O)[C@H](C)C[C@@H]2OC [Tacrolimus Monohydrate] (20 µM) | 1.02
